Measured values: PubChem BioAssay (NCATS)
Records with an inconclusive call do not appear. Active and inactive are the calls of the source. Unless noted, the call rests on the fitted dose curve; in most records, active means well fitted curve in either direction with a large enough effect (not every such curve was filed as active); inconclusive means small, poorly fitted or top-dose-only effect, or another doubt; inactive means flat fitted curve, though single readings scatter.

Molecular target: Lysosomal acid glucosylceramidase (Homo sapiens) (UniProt P04062)
Sequence (P04062 whole entry, looked up): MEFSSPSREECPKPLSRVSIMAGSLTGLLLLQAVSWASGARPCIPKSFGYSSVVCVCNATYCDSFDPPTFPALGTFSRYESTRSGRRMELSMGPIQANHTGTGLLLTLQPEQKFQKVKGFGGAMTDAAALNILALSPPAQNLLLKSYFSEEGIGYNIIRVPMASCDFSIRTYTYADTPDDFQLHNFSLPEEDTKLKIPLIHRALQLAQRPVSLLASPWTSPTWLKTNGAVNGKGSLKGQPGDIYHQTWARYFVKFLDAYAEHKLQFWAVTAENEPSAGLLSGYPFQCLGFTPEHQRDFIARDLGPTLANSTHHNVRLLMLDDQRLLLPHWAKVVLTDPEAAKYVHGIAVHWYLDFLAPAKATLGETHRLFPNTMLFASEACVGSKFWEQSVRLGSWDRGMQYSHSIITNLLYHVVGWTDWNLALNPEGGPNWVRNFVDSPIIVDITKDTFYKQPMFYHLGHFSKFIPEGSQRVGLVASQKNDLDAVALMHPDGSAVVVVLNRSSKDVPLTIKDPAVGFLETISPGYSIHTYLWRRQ
Test: Glucocerebrosidase-p2 (AID 348; in the data active means potency below about 10 µM; further: potency means the concentration at half of the fitted maximal effect)
Details: purified GBA, blue fluorogenic substrate, 40 min
Outline: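 Normal human glucocerebrosidase (0.2 nM) with blue fluorogenic substrate (80 uM final) in citrate/phosphate pH 5.9 with 10mM sodium taurocholate, 0.01% tween-20; 40 min RT, NaOH/glycine stop; fluorescence Ex 365/Em 440; AC50 from a titration from 0.6 nM upwards.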

Potency, inactive:
O=C(c1cccc(F)c1)N1CCC[C@@]2(CCN(C(c3ccccc3)c3ccccc3)C2)C1 > 11.4 µM
COc1ccccc1CNc1ncnc2ccc(-c3cccnc3)cc12 > 11.4 µM
Cc1ccccc1-c1ccc2ncnc(N(C)Cc3ccco3)c2c1 > 11.4 µM
CN(Cc1ccco1)c1nc(-c2cccc(C#N)c2)nc2ccccc12 > 11.4 µM
COc1ccc(-c2nc3cnc(Nc4cccc(OC)c4)nc3n(CCC#N)c2=O)cc1 > 11.4 µM
COc1cccc(-c2cncnc2NCc2ccc(OC)cc2OC)c1 > 11.4 µM

Potency, active:
COc1cccc(-c2nc(Nc3ccncc3)c3ccccc3n2)c1 2.53 µM

Test system: not listed separately
Test: AP1 Signaling Pathway (AID 357); further: on the % scale 0 is the no-effect control and ±100 the full control effect
Details: ME-180 AP-1-bla reporter, EGF-induced, beta-lactamase ratio, 5 h; at 7.69 µM (top of the series) unless noted
Outline: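 AP-1-bla ME-180 cells with beta-lactamase reporter under AP-1 response element, stimulated with EC50 EGF; compounds titrated, 5 hours at 37 degrees Celsius. CCF4 read at 460/530 nm ratio; positive and negative modulators judged by AC50.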

Activity change, negative = inhibition, inactive:
O=C(c1cccc(F)c1)N1CCC[C@@]2(CCN(C(c3ccccc3)c3ccccc3)C2)C1 28.8%
Nc1nc2n[nH]nc2c(=O)[nH]1 -1.23% [at 17.2 µM]
Cc1ccccc1-c1ccc2ncnc(N(C)Cc3ccco3)c2c1 -8.93%
CN(Cc1ccco1)c1nc(-c2cccc(C#N)c2)nc2ccccc12 6.74%
CN(Cc1ccco1)c1nc(-c2ccccc2Cl)nc2ccccc12 16.9%
COc1cccc(-c2nc(Nc3ccncc3)c3ccccc3n2)c1 -6.31%
COc1cccc(-c2cncnc2NCc2ccc(OC)cc2OC)c1 -7.15%

Molecular target: Cytochrome P450 1A2 (Homo sapiens) (UniProt P05177)
Sequence (P05177 whole entry, looked up): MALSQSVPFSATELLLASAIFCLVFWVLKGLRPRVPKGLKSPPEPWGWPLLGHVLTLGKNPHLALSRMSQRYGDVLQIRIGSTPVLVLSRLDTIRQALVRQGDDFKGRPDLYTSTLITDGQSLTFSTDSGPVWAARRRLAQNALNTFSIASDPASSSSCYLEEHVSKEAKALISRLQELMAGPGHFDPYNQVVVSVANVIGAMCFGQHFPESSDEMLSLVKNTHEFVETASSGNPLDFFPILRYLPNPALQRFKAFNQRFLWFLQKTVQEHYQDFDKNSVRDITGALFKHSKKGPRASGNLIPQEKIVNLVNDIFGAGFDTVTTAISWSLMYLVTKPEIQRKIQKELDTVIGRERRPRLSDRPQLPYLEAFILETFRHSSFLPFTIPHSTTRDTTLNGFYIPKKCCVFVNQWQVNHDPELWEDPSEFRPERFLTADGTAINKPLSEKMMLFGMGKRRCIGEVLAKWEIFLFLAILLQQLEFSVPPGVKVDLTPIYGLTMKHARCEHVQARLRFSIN
Test: p450-cyp1a2 (AID 410; calls by dose curve; further: potency means the concentration at half of the fitted maximal effect;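 on Activity change, negative = inhibition: -100% = full effect of reference inhibitor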)
Details: recombinant CYP1A2, luciferin-ME demethylation, luminescence; series mostly up to 57 µM
Outline: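 Luminescent demethylation readout: Luciferin-ME (100uM, equal to Km) turned over by 20nM CYP1A2 for 60 min at room temperature after NADPH regeneration addition, following 10 min compound preincubation. Normalization used 57 uM furafylline as full inhibition.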

Potency, inactive:
O=C(c1cccc(F)c1)N1CCC[C@@]2(CCN(C(c3ccccc3)c3ccccc3)C2)C1
Nc1nc2n[nH]nc2c(=O)[nH]1

Potency, active:
COc1ccccc1CNc1ncnc2ccc(-c3cccnc3)cc12 0.316 µM
CN(Cc1ccco1)c1nc(-c2cccc(C#N)c2)nc2ccccc12 0.1 µM
COc1ccc(-c2nc3cnc(Nc4cccc(OC)c4)nc3n(CCC#N)c2=O)cc1 6.31 µM
COc1cccc(-c2nc(Nc3ccncc3)c3ccccc3n2)c1 0.794 µM
COc1cccc(-c2cncnc2NCc2ccc(OC)cc2OC)c1 3.98 µM

Test system: not listed separately
Test: NFAT Signaling Pathway (AID 444);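 further: carbachol stimulus at about its EC50 of 1 µM final; on the % scale 0 is the no-effect control and ±100 the full control effect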
Details: Jurkat NFAT-bla M1, carbachol, beta-lactamase ratio, 5 h; at 7.69 µM (top of the series) unless noted
Outline: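 Jurkat cells with NFAT-driven β-lactamase reporter and co-expressed M1 receptor, stimulated with carbachol (final 1 uM, ~EC50), compound titration, 5 h at 37 °C. CCF4 loaded 1 h at RT; 460/530 nm ratio gave %activity and AC50.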

Activity change, negative = inhibition, inactive:
O=C(c1cccc(F)c1)N1CCC[C@@]2(CCN(C(c3ccccc3)c3ccccc3)C2)C1 0.838%
COc1ccccc1CNc1ncnc2ccc(-c3cccnc3)cc12 12.3%
Cc1ccccc1-c1ccc2ncnc(N(C)Cc3ccco3)c2c1 -28.4%
COc1ccc(-c2nc3cnc(Nc4cccc(OC)c4)nc3n(CCC#N)c2=O)cc1 -19.2%
CN(Cc1ccco1)c1nc(-c2ccccc2Cl)nc2ccccc12 -23.4%
COc1cccc(-c2cncnc2NCc2ccc(OC)cc2OC)c1 -10.1%

Test system: not listed separately
Test: Stat Signaling Pathway (AID 446);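 further: ME-180 cervical cancer cells given 40 pM IL-6 alongside compound; SIE-controlled beta-lactamase reporter measured as 460/530 nm FRET emission ratio; on the % scale 0 is the no-effect control and ±100 the full control effect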
Details: ME-180 (cervical carcinoma) SIE beta-lactamase reporter, IL-6 stimulated, 5 h; at 7.69 µM (top of the series) unless noted
Outline: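 FRET read-out (405 nm excitation, 460/530 nm emission) of a beta-lactamase reporter under a STAT-inducible element in ME-180 cervical carcinoma cells. Cells with compound receive 40 pM IL-6 for 5 h. Values are normalised to AC90 stimulation and AC90 JAK-inhibitor controls.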

activity, negative = inhibition, inactive:
O=C(c1cccc(F)c1)N1CCC[C@@]2(CCN(C(c3ccccc3)c3ccccc3)C2)C1 12.6%
Nc1nc2n[nH]nc2c(=O)[nH]1 -26.9% [at 17.2 µM]
COc1ccccc1CNc1ncnc2ccc(-c3cccnc3)cc12 -17.2%
Cc1ccccc1-c1ccc2ncnc(N(C)Cc3ccco3)c2c1 -13.4%
CN(Cc1ccco1)c1nc(-c2cccc(C#N)c2)nc2ccccc12 12.3%
COc1ccc(-c2nc3cnc(Nc4cccc(OC)c4)nc3n(CCC#N)c2=O)cc1 -10%
CN(Cc1ccco1)c1nc(-c2ccccc2Cl)nc2ccccc12 21.7%
COc1cccc(-c2nc(Nc3ccncc3)c3ccccc3n2)c1 -15.1%
COc1cccc(-c2cncnc2NCc2ccc(OC)cc2OC)c1 -6.14%

Molecular target: Glucocorticoid receptor (Homo sapiens) (UniProt P04150)
Sequence (P04150 whole entry, looked up): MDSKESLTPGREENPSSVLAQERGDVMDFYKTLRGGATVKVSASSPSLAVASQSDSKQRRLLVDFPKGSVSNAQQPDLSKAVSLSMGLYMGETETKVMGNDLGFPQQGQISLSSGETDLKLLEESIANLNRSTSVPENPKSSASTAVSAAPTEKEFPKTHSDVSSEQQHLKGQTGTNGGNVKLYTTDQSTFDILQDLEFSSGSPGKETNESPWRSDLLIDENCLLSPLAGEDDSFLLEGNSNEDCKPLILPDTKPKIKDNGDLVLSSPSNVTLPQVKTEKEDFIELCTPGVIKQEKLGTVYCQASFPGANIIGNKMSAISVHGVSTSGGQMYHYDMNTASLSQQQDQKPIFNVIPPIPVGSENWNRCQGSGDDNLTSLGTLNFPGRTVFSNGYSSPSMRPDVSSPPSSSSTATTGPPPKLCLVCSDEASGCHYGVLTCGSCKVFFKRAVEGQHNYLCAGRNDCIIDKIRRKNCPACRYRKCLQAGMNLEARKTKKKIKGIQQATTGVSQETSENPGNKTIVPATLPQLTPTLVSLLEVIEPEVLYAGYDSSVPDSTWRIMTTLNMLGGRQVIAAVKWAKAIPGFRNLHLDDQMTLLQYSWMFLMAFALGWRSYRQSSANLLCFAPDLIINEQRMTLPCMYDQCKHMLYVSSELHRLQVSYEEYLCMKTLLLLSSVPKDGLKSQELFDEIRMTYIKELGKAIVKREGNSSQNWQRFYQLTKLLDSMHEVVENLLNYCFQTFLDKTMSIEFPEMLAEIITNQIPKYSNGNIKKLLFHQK
Test: GR-GFP Redistribution (AID 450;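 active means compounds whose dose series gives a full or clear partial fitted curve of increased nuclear translocation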; further: potency means the concentration at half of the fitted maximal effect)
Details: U2OS GR-GFP nuclear translocation, laser cytometry, 2 h

Potency, inactive:
COc1c(-c2ccc(O)c(O)c2)oc2cc(O)cc(O)c2c1=O > 46 µM
Nc1nc2n[nH]nc2c(=O)[nH]1 > 20.6 µM
COc1ccccc1CNc1ncnc2ccc(-c3cccnc3)cc12 > 46 µM
Cc1ccccc1-c1ccc2ncnc(N(C)Cc3ccco3)c2c1 > 46 µM
CN(Cc1ccco1)c1nc(-c2cccc(C#N)c2)nc2ccccc12 > 46 µM
COc1ccc(-c2nc3cnc(Nc4cccc(OC)c4)nc3n(CCC#N)c2=O)cc1 > 9.22 µM
CN(Cc1ccco1)c1nc(-c2ccccc2Cl)nc2ccccc12 > 46 µM
N#C/C(=C\c1ccc(O)c(O)c1)C(=O)NCCCCc1ccccc1 > 46 µM
COc1cccc(-c2cncnc2NCc2ccc(OC)cc2OC)c1 > 46 µM

Molecular target: Glucocorticoid receptor (Homo sapiens) (UniProt P04150)
Test: GR-EFC Redistribution (AID 451; calls by dose curve; further: potency means the concentration at half of the fitted maximal effect)
Details: CHO-K1 GR-EFC translocation, beta-gal luminescence, 2 h
Outline: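 CHO-K1 cells expressing nuclear EA and GR-ED fragments of b-gal; compounds titrated up to 46 uM final, 2 h at 37 C. GR nuclear translocation read as complemented b-gal luminescence after 1 h RT detection.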

Potency, inactive:
COc1c(-c2ccc(O)c(O)c2)oc2cc(O)cc(O)c2c1=O > 46 µM
O=C(c1cccc(F)c1)N1CCC[C@@]2(CCN(C(c3ccccc3)c3ccccc3)C2)C1 > 46 µM
Nc1nc2n[nH]nc2c(=O)[nH]1 > 20.6 µM
COc1ccccc1CNc1ncnc2ccc(-c3cccnc3)cc12 > 46 µM
Cc1ccccc1-c1ccc2ncnc(N(C)Cc3ccco3)c2c1 > 46 µM
CN(Cc1ccco1)c1nc(-c2cccc(C#N)c2)nc2ccccc12 > 46 µM
COc1ccc(-c2nc3cnc(Nc4cccc(OC)c4)nc3n(CCC#N)c2=O)cc1 > 46 µM
CN(Cc1ccco1)c1nc(-c2ccccc2Cl)nc2ccccc12 > 46 µM
COc1cccc(-c2nc(Nc3ccncc3)c3ccccc3n2)c1 > 46 µM
N#C/C(=C\c1ccc(O)c(O)c1)C(=O)NCCCCc1ccccc1 > 46 µM
COc1cccc(-c2cncnc2NCc2ccc(OC)cc2OC)c1 > 46 µM
